# Data published in paper PMC4336329 (PLoS ONE, 2015).
# The campaign covered roughly 310,000 compounds. About 14,000 (4.5%) showed an effect of 50% or more. Effects have a minus sign here. For the sample, strong results were picked, then their nearest neighbours and some compounds at random.
# Molecular target: human ether-à-go-go-related gene (hERG) potassium channel (human, UniProt Q12809)
# Assay: primary screen, population patch clamp on CHO cells stably expressing hERG; higher = less effect of the substance
# 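Further: peak tail current of the secondary pulse compared with the same well before compound.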
# Chain of human ether-à-go-go-related gene (hERG) potassium channel (Q12809 whole entry, looked up): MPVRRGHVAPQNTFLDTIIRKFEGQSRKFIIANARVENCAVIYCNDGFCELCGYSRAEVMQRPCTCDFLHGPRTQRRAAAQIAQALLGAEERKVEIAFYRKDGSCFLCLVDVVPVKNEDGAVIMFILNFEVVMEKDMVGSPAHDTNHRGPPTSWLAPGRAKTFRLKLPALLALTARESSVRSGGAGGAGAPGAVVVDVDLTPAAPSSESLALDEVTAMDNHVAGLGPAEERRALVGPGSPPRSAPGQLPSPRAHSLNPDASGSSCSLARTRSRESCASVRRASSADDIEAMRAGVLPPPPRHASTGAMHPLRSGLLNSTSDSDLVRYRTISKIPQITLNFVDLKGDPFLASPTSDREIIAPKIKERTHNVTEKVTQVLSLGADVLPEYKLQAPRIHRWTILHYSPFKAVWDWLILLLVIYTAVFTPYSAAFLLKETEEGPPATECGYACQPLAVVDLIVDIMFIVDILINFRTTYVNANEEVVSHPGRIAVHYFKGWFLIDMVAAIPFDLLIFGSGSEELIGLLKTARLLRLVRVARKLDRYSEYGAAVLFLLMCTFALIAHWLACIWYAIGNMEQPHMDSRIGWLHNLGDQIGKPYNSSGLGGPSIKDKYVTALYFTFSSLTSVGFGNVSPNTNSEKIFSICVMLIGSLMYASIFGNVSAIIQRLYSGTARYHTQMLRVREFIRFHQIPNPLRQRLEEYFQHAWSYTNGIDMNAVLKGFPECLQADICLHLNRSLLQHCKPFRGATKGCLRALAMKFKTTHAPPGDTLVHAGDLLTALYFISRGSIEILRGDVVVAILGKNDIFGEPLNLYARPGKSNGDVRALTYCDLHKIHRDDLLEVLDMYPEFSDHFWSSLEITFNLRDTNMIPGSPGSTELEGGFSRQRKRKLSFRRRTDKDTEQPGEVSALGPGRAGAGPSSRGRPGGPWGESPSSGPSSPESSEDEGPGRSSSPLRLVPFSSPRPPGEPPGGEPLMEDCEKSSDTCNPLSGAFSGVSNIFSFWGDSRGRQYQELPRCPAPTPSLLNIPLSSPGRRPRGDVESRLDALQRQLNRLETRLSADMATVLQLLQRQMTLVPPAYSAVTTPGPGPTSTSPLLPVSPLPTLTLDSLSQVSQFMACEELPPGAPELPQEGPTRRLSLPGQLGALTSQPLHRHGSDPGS
row,SMILES,"hERG current change (%, negative = inhibition) at 10uM"
1,Cc1cc(C(=O)N2CCN(C(=O)c3ccco3)CC2)ccc1[N+](=O)[O-],-64.7%
2,Fc1ccc(-c2csc(-c3ccc(C4SCCS4)cc3)n2)cc1F,4.89%
3,CCn1c(SCC(=O)Nc2ccccc2)nnc1-c1cccs1,-70.8%
4,Cc1ccc(NC(=O)CN2CCCC2)cc1.Cl,19.1%
5,O=c1c2c3c(sc2n(CCN2CCCC2)c(=O)n1Cc1ccccc1)CCCCC3,-34.7%
6,Nc1nc(SCC(=O)Nc2ccc([N+](=O)[O-])cc2Br)n[nH]1,3.65%
7,Cc1cc(C)c(C(=O)COC(=O)c2nn(C)c(=O)c3ccccc23)cc1C,-30.4%
8,Cc1cc(C)n(-c2ncc(-c3ccccc3)nn2)n1,-36.4%
9,Cc1ccc(S(=O)(=O)N(CC(=O)NCC2CCCO2)Cc2ccc(F)cc2)cc1 (stereo not drawn),-10.6%
10,O=C(N[C@@H]1CCC(=O)N(CC[C@H](Sc2ccccc2)c2ccccc2)CC1)OCc1ccccc1,-24%
11,COc1ccccc1N1CCN(C(=O)c2ccc(Br)s2)CC1.Cl,-46.3%
12,O=C(c1cc2ccccc2cc1O)N1CCN(c2ccc([N+](=O)[O-])cc2)CC1,-40.3%
13,Cc1ccc(C(=O)NCCNC(=O)COc2ccccc2Cl)cn1,6.95%
14,CCN(CC)c1ccc(CN2CCCCCC2)cc1,-20.4%
15,COc1ccc(NC(=S)NC(NC(=O)CF)C(Cl)(Cl)Cl)cc1[N+](=O)[O-] (stereo not drawn),15%
16,CC(C)(C)NCc1cc(Br)ccc1OCc1cccs1.Cl,-52.5%
17,COc1ccc(C2(CNC(=O)c3cccc([N+](=O)[O-])c3)CCOCC2)cc1,0.0345%
18,Cc1ccccc1CN1C(=O)c2ccccc2Sc2ccc(C(=O)NCCCN3CCOCC3)cc21,-62.9%
19,Cc1cccc(N2CCN(CC(O)COc3ccc(Cl)cc3)CC2)c1 (stereo not drawn),-41.3%
20,CSc1ccc(CN(C)C(=O)CNC(=O)CNS(=O)(=O)c2ccc(C)c(C)c2)cc1,-24.1%
21,Cc1ccc(-n2ncc3c2CC(C)(C)CC3NC(=O)CCN2CCCO2)cc1 (stereo not drawn),-37.7%
22,O=c1[nH]c(O)c(/C=C2\C=Nc3ccccc32)[nH]1,20.9%
23,CC(=O)Nc1ccc2c(c1)NC(=O)CC2,18.3%

row,SMILES,"hERG current change (%, negative = inhibition) at 10uM"
1,CCN(CC)CCNC(=O)c1ccc(NC(=O)Cc2ccsc2)cc1,15.6%
2,CCCCCn1c(=O)c(C(=O)OCC)c(Cl)c2ccccc21,-73.8%
3,CCn1cc(CN2CCC(n3nccc3NC(=O)c3ccccc3OC)CC2)cn1,-71.4%
4,CN1CCN(CCC(=O)Nc2cccc(F)c2)CC1,-1.22%
5,Cc1ccccc1NC(=O)Nc1nc2ccc(S(C)(=O)=O)cc2s1,-2.53%
6,Cc1sc2ncnc(Oc3ccc(-n4ccnc4)cc3)c2c1C,-68.4%
7,CC(C)(C)c1ccc(OCC(=O)N(Cc2cccs2)C2CCS(=O)(=O)C2)cc1 (stereo not drawn),-54.2%
8,OC(CCCN1CCC(O)(c2ccc(Cl)cc2)CC1)c1ccc(F)cc1 (stereo not drawn),-75.7%
9,COc1ccc(C(=O)c2ccc([N+](=O)[O-])cc2Cl)cc1,-16.2%
10,O=C(Nc1ccc(Cl)c(Cl)c1)Nc1cc(S(=O)(=O)N2CCOCC2)ccc1N1CCCC1,-16.6%
11,O=C(CN1CCN(c2ccccc2)CC1)Nc1nccs1,5.11%
12,Cc1ccc(C(=O)NC(=S)Nc2ccc(N3CCN(C(=O)c4ccco4)CC3)cc2)cc1,17.1%
13,CCc1nc2ccccc2n1CCc1ccccc1.Cl,-16.6%
14,CC(C)CN1CCC(=O)N(CCSc2ccccc2)CC1,-15.4%
15,COC(=O)CCCC(=O)N1CCCC(C(=O)c2ccccc2SC)C1 (stereo not drawn),-8.08%
16,O=C(c1cc(F)c(F)cc1Cl)N1CCN(c2ncccn2)CC1,16.4%
17,CCN(C(=O)Cn1nc(C)c([N+](=O)[O-])c1C)C1CCS(=O)(=O)C1 (stereo not drawn),24.1%
18,O=C(Oc1ccc(N(C(=O)c2ccncc2)S(=O)(=O)c2cccs2)cc1)c1ccncc1,3.77%
19,CCOC(=O)N1CCN(C(=O)c2cccc(F)c2)CC1,-17.9%
20,COc1ccccc1CNc1nc2nc(C)c(Cl)c(=O)n2[nH]1,-2.39%
21,O=C(COC(=O)CNC(=O)c1cccc([N+](=O)[O-])c1)Nc1cccc(S(=O)(=O)N2CCCCC2)c1,-30.8%
22,COc1ccc(CNCC(O)(c2ccc(Cl)cc2)c2ccc(Cl)cc2)cc1,-12%
